Bioassay records (PubChem BioAssay)
The full list was thinned out, with hits kept by preference.
mHTT CaM bind: mutant huntingtin-calmodulin interaction inhibitors – biochemical, AlphaScreen, primary screen | AID 1671202, 2021 | AlphaScreen His-mHTT/GST-CaM binding, luminescence | inhibition, % at 15 µM | actives 3.6% (n = 190,000) | P42858;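 also: 0% = both proteins with DMSO and 100% = one protein alone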
Pf apPOL inh: Pf-apPOL inhibitors, biochemical, fluorescence; Plasmodium falciparum apicoplast DNA polymerase (apPOL); Recombinant Pf-apPOL, molecular beacon fluorescence, 1.5 h; inhibition, % at 10 µM; actives 0.25% (n = 210,000)
* hit, by the source's call; i = inactive; . = not tested or not shown. Rule as the data show it: active = inhibition above about 50%; inactive = the rest.

SMILES	mHTT CaM bind	Pf apPOL inh
COc1ccccc1-c1nnc(NC(=O)c2ccc3c(c2)CCCC3)o1	-2	-6
Cc1ccc2ccc(C(Nc3ccccn3)c3cccc(O)c3)c(O)c2n1 (stereo not given)	76*	-16
COc1cc(N=c2oc3c(O)cc(C(C)(C)C)cc3cc2C(N)=O)cc(OC)c1	56*	-8
CCOC(=O)C1CCN(C(=O)C2CCCN(c3ccc(-c4ccccc4)nn3)C2)CC1 (stereo not given)	-3	-24
COc1ccccc1NC(=O)c1c(NCc2ccncc2)sc2c1CCC(C)C2 (stereo not given)	100*	-18
COc1ccc(Nc2nc(-c3ccccn3)cs2)cc1	99*	-5
c1cc[n+](CC[n+]2ccccc2)cc1	-1	.
COC(=O)C1=C(N)Oc2c(oc(CO)cc2=O)C1c1ccc(Cl)c(Cl)c1 (stereo not given)	70*	-8
Cc1ccc(C(=O)NC(Nc2ccccc2C)C(Cl)(Cl)Cl)cc1 (stereo not given)	-6	0
O=C1CSC(c2cc3c(cc2[N+](=O)[O-])OCO3)N1c1ccccc1 (stereo not given)	18	-3
CCN1CCN(Cc2c(O)ccc3c2OC(=Cc2ccc(OC)c(OC)c2)C3=O)CC1	3	-10
CC(C)CC(=O)N1CCc2c(c(C(=O)NCc3ccc(F)cc3)nn2C)C1	59*	-1
Cc1ccnc(Nc2nc(-c3ccncc3)cs2)c1	28	3
COc1ccc(C2=NN(C(=O)CN3CCC(C)CC3)C(c3ccccc3C)C2)cc1 (stereo not given)	32	-2
Nc1ccc(-c2ccc(S(=O)(=O)c3ccc(-c4ccc(N)cc4)cc3)cc2)cc1	62*	-2
Cn1ncc(N)c1C(N)=O	-2	.
CCOc1cc(C)c(C(C)C)cc1S(=O)(=O)n1c([N+](=O)[O-])cnc1C	-5	0
S=c1sc2c(N3CCc4ccccc43)ncnc2n1-c1ccccc1	-2	.
Cc1ccc(C(Nc2cccc(C)n2)c2ccc3cccnc3c2O)cc1 (stereo not given)	98*	2
O=C(c1ccc(F)cc1)N1CCCC(c2ccnc(Nc3cccc(F)c3)n2)C1 (stereo not given)	81*	0
O=C(NC(Nc1ccccc1)C(Cl)(Cl)Cl)c1ccc(Br)cc1 (stereo not given)	57*	4
O=C1CN(S(=O)(=O)c2ccc(Br)cc2)c2ccccc2N1	-5	-155
COc1ccc(C(=O)N2CCN(c3cccc(Cl)c3)CC2)cc1	6	-1
CCOc1ccc2nc(C)cc(Nc3cc(Cl)ccc3OC)c2c1	27	-4
COCCNC(=O)c1cc2c(n1C)CCN(Cc1cccc(OC)c1)C2	21	-1
SMILES	mHTT CaM bind	Pf apPOL inh
COc1ccc([C@H]2C=C3CNS(=O)(=O)[C@H]3C[C@H]2OC(=O)c2ccc(C(F)(F)F)cc2)cc1	100*	-10
CCc1ccc(C2=CC(c3ccc(OC)c(OC)c3OC)n3ncnc3N2)cc1 (stereo not given)	35	-3
O=c1cc2oc3cc(O)c(O)cc3c(-c3ccccc3O)c-2cc1O	85*	i
COc1cc(C2C3=C(CC(C)(C)CC3=O)NC3=C2C(=O)c2ccccc23)cc(OC)c1OC (stereo not given)	61*	-1
CCC(=O)N1c2ccccc2N(S(=O)(=O)c2ccc(C)cc2)C1c1ccc(N(C)C)cc1 (stereo not given)	53*	4
COc1ccc2c(c1)c(CN1CCC(C(=O)NCCCc3ccccc3)CC1)cn2C	11	-5
CSc1nnc2c(n1)OC(c1ccncc1)Nc1ccc(Br)cc1-2 (stereo not given)	54*	-5
COc1ccc(C(=O)Nc2cccc(-c3nc4ccccc4s3)c2C)cc1[N+](=O)[O-]	22	-13
Cc1ccc(NC(=O)Cn2ccc3c(=O)[nH]ccc32)cc1C	16	31
Cn1nc(C(=O)NCc2ccccc2)c2c1CCN(C(=O)COc1ccccc1)C2	56*	-9
COc1ccc(C(=O)N2CC(C)C(c3nc(-c4ccncc4)no3)C2)c(OC)c1 (stereo not given)	4	-3
Cc1ccc(C2=CC(c3cccc(Br)c3)n3ncnc3N2)cc1 (stereo not given)	14	-4
COc1ccc(-c2csc(Nc3ccccc3)[n+]2CC(O)c2ccc([N+](=O)[O-])cc2)cc1 (stereo not given)	66*	1
O=C(CCC1CCCN(C(=O)Nc2ccc(F)cc2)C1)NCc1ccccc1 (stereo not given)	-6	-5
COc1cccc(C2C(C#N)=C(N)Oc3n[nH]c(-c4ccccn4)c32)c1 (stereo not given)	12	-6
O=C(Nc1ccccc1C(F)(F)F)N1CCC2(CC1)Nc1cc(F)ccc1-n1cccc12	37	5
CN(C)c1ccc(-c2noc(-c3ccc(Br)cc3)n2)cc1	79*	-1
CCCNC(=O)c1c(C)nc2ccccn2c1=O	0	-1
O=C1OC(c2ccccc2)=N/C1=C/c1ccc(-c2ccc(Cl)c(C(=O)O)c2)o1	20	-2
CCn1cc2c3c(cccc31)CN(C(=O)c1cccc(F)c1)CC2	34	-4
CC(NC(=O)N1c2ccccc2Sc2ccccc21)c1ccccc1 (stereo not given)	-11	25
COc1ccc(-c2ncc3ccccn23)cc1OC	4	-2
CC(=O)Nc1ccc(-c2noc(C3CCCN(C(=O)c4cccc(Cl)c4)C3)n2)cc1 (stereo not given)	34	-8
COc1ccc(C(=O)N2CCc3c(c(-c4nc(-c5cccc(F)c5)no4)nn3C)C2)cc1	-1	-3
N#Cc1c(-c2ccccc2)cc(-c2cccs2)nc1Br	-9	-4
SMILES	mHTT CaM bind	Pf apPOL inh
COc1ccc(-n2nc3c(c2NC(=O)c2c(F)cccc2Cl)CS(=O)(=O)C3)cc1	-5	-6
CC1CCN(C(=O)CSc2ncnc3c2sc2ccccc23)CC1	-5	-12
O=C(CSCc1ccc(F)cc1)N1CCC2(CC1)Nc1cc(F)ccc1-n1cccc12	100*	-1
O=C(Cn1ccc2c(=O)[nH]ccc21)Nc1ccc(Cl)cc1	15	46
O=C(c1ccc(N2CCNC(c3ccccc3)C2)nc1)N1CCCC1 (stereo not given)	7	-4
CC1=C(C#N)c2nc(N)c(C#N)c(C)c2/C1=C/c1ccc(O)cc1	64*	-4
Cc1c(Cl)c([N+](=O)[O-])nn1CCCC(=O)N1CCN(c2ccccc2)CC1	0	4
CC(C)C(=O)N1CCc2c(c(C(=O)NCc3ccc(Cl)cc3)nn2C)C1	71*	-6
Cc1ccc(N2NC(=O)/C(=C\c3ccc(Cl)cc3)C2=O)cc1Cl	11	0
COc1ccc(C)c2sc(N3CCN(C(=O)C4CC4)CC3)nc12	-2	-31
COc1ccc(C2/C=C\CN(S(=O)(=O)c3ccc4ccccc4c3)CC(=O)N2Cc2ccc(F)cc2)cc1 (stereo not given)	17	-6
O=C(Nc1c2c(nn1-c1ccc(F)cc1)CSC2)c1cccs1	51*	-10
CC(C)NC(=O)Nc1cccnc1N1CCCCC1	5	-8
NC(=O)c1c(NC(=O)c2ccco2)sc2c1CCC2	2	0
COc1ccc(CNC(=O)c2cnn3c2NC(c2ccc(OC)cc2)CC3C(F)(F)F)cc1 (stereo not given)	19	-1
COc1ccc(C=C2Oc3c(ccc4c3CN(Cc3ccccn3)CO4)C2=O)cc1	100*	-31
O=C(C[C@H]1C(=O)N(c2ccccc2)C[C@@H]1Cc1ccccc1)Nc1ccc(Br)cc1	2	2
Cc1ccc(F)cc1S(=O)(=O)NCCC1CCN(C(=O)c2ccccc2)CC1	54*	2
